Assay outcomes deposited in PubChem by Buhrlage Lab, Dana-Farber Cancer Institute and Novartis Institutes for BioMedical Research (Cambridge, Mass).
USP28 block – inhibitors of human USP28 deubiquitinase; Ubiquitin carboxyl-terminal hydrolase 28 (Homo sapiens), Q96RU2; purified USP28, Ub-rhodamine cleavage fluorescence, 30 min; inhibition, % at 25 µM; hit rate 3% among 47,000
USP17 block – inhibitors of human USP17 deubiquitinase. Ubiquitin carboxyl-terminal hydrolase 17-like protein 5 (Homo sapiens), A8MUK1. purified USP17, Ub-rhodamine cleavage fluorescence, 3 h. inhibition, % at 50 µM. hit rate 6.5% among 47,000. AID 1645855, 2021
USP30 block – inhibitors of human USP30 deubiquitinase; purified USP30, Ub-rhodamine cleavage fluorescence; inhibition, % at 25 µM; hit rate 5.3% among 47,000; AID 1645860, 2021
USP10 inh – inhibitors of human USP10 deubiquitinase; AID 1645856, 2021; inhibition, % at 20 µM; purified USP10, Ub-rhodamine fluorescence, 60 min; hit rate 1.1% among 47,000
USP8 block – inhibitors of human USP8 deubiquitinase | hit rate 4.2% among 47,000 | purified USP8, Ub-rhodamine cleavage fluorescence, 30 min | inhibition, % at 20 µM
USP7 inh – inhibitors of human USP7 deubiquitinase; AID 1645854, 2021; Ubiquitin carboxyl-terminal hydrolase 7 (Homo sapiens), Q93009; inhibition, % at 20 µM; hit rate 0.3% among 47,000; purified USP7, Ub-rhodamine cleavage fluorescence
Target sequence (Q93009 whole entry, looked up): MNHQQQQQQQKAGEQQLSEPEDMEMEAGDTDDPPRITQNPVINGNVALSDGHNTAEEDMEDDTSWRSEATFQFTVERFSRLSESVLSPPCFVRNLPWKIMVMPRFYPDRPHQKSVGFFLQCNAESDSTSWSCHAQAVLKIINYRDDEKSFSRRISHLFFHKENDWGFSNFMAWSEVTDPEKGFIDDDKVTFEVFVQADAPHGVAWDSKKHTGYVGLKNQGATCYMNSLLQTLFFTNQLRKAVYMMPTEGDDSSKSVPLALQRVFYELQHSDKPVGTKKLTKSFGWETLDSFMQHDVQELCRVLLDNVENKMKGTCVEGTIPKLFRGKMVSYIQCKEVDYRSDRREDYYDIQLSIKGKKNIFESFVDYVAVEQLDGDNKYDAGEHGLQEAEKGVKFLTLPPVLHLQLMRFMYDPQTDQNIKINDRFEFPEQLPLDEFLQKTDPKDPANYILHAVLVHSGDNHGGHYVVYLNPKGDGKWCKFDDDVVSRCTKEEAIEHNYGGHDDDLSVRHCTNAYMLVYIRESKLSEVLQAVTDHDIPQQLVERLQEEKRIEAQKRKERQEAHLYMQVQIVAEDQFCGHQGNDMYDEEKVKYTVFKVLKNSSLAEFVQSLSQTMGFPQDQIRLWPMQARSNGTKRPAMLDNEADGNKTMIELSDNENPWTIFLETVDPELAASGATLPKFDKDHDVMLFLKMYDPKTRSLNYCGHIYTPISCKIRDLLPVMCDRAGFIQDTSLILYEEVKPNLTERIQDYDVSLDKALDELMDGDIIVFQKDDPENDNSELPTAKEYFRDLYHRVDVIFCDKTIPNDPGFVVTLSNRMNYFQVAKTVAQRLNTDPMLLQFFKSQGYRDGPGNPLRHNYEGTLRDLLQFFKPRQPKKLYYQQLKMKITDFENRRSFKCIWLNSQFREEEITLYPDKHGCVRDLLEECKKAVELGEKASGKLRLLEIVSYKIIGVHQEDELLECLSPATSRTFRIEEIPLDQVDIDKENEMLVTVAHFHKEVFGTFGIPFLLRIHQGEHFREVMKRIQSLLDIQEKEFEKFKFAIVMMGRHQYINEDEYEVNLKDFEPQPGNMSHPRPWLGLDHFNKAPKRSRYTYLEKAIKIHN
Numbers stand for hits; 0 = inactive; - = not tested or not shown. Only some compounds are listed: those with a hit (about 13% of all), similar ones and a draw of the others. Rule as the data show it: active = inhibition above about 30%; inactive = the rest.

SMILES	USP28 block	USP17 block	USP30 block	USP10 inh	USP8 block	USP7 inh
CCOc1ccc2nc(NC(=O)Cc3ccc(OC)c(OC)c3)sc2c1	0	0	0	0	0	0
C[C@H](NC(=O)c1cccs1)c1nnc2ccccn12	0	0	30	0	0	0
CCN1C(=O)COc2cc(-c3noc(C(=O)NCc4ccccc4)n3)ccc21	0	0	0	0	0	0
Cc1cccc(OCC(=O)N(C)Cc2cc(=O)[nH]c3ccccc23)c1	0	0	0	0	30.1	0
Cc1c(CC(=O)NCC(=O)O)c(=O)oc2cc3c(cc12)CCC(C)(C)O3	0	0	0	0	0	0
COCCCn1c(C(=O)Nc2ccc(OC)cc2)cc2c(=O)n3ccccc3nc21	0	0	0	0	0	0
CC1OC2CC(O)C1(O)C1=C2C(O)=C(C(N)=O)C(=N)C1=O (centres undefined)	60	62	0	36	39	0
Nc1c(-c2ccncc2)nsc1C(=O)N1CCN(c2cccc(Cl)c2)CC1	0	0	0	0	0	0
CN1C(=O)COc2cc(-c3noc(C(=O)NC4CCCCCC4)n3)ccc21	0	0	56	0	0	0
COc1ccc(CC(=O)Nc2cc(=O)[nH]c3nc(-c4ccco4)nn23)cc1	0	34	0	0	0	0
O=C(Nc1ccccn1)c1noc2c1CCc1sccc1-2	0	37	0	0	88	0
COc1ccccc1/C=C(\C(=O)N1CCN(c2ccccc2)CC1)c1ccccc1	0	0	35.3	0	0	0
CC1(C(=O)NC2CCCCCC2)Cc2ccccc2C(=O)N1CCN1CCOCC1 (centres undefined)	0	0	35	0	0	0
Cc1nc(C)c(C(=O)Nc2nc3ccccc3[nH]2)s1	-	0	-	0	0	0
COc1cccc(-c2c(NC(=O)c3ccco3)n(C)c3ccccc3c2=O)c1	0	0	0	0	0	0
CC1=C(C(=O)OC2CCCCCC2)C(c2ccccc2[N+](=O)[O-])CC(=O)N1 (centres undefined)	0	0	0	0	62	0
Cc1ccccc1NC(=O)c1ccc(N2CCCCC2)nn1	0	47	70	0	0	0
COC(=O)c1sccc1NC(=O)COc1ccsc1C(=O)OC	0	51	0	0	0	0
Fc1ccc(OCc2nc(-c3cccc(-c4ccn[nH]4)c3)no2)cc1	52	80	39	0	33	0
Cc1ccc(NC(=O)c2sc(=S)n(CCc3ccccc3)c2N)cc1	0	75.6	44.3	0	0	0
Cc1ccc(S(=O)(=O)c2nnn3c2nc(Nc2cccc(C)c2C)c2ccccc23)cc1	0	0	0	0	67.0	0
CC(C)c1ccc(NC(=O)COC(=O)c2ccc3[nH]c4c(c3c2)CCCC4)cc1	0	58	0	0	0	0
Cc1nc(C2COCCN2C(=O)c2sc(C)nc2C)cc(=O)[nH]1 (centres undefined)	0	0	0	0	0	0
Cc1nnn2c1COCC(CNCc1ccc(F)cc1)C2 (centres undefined)	0	0	0	0	0	0
CN1C(=O)C2(CCN(S(=O)(=O)c3ccccc3F)C2)c2ccccc21 (centres undefined)	0	0	0	0	0	0
SMILES	USP28 block	USP17 block	USP30 block	USP10 inh	USP8 block	USP7 inh
O=C(Cc1cccs1)Nc1cc(F)c2nc(N3CCOCC3)ccc2c1	0	62	0	0	0	0
CCOc1ccccc1-c1cc(C(=O)Nc2ccc3c(c2)OCCO3)c2ccccc2n1	0	0	0	0	0	0
Fc1ccc(C2(c3nnc(C4CC4)o3)CCOCC2)cc1	0	0	0	0	0	0
Cc1ccc(NC(=O)c2noc3c2CCc2sccc2-3)nc1	0	32	0	0	47	0
COc1ccc(C(=O)Nc2ccc(-c3ccccc3)cc2)cc1OC	0	0	0	0	0	0
O=C(C1CCOC1)N1CCC2(CC1)CN(c1ncccn1)c1ccccc12 (centres undefined)	0	0	0	0	0	0
CCOC(=O)c1[nH]c2c(c1Cc1ccccc1)C(=O)CC(C)(C)C2	0	42	0	0	0	0
COc1ccccc1NC(=O)C1CC(=O)Nc2nc(SCc3ccccc3)nn21 (centres undefined)	0	0	0	0	0	0
CC(=O)N1CCc2cc(S(=O)(=O)NCc3ccc(C)cc3)ccc21	0	56.9	0	0	0	0
O=C(CN1C(=O)c2ccccc2S1(=O)=O)Nc1c(F)cccc1F	0	0	0	0	0	0
COc1ccc(C2CC(=O)N(Cc3ccccc3F)c3ccccc3S2(=O)=O)cc1OC (centres undefined)	0	36.4	0	0	32.6	0
CCc1cc(=O)n(CC(=O)NCc2ccc3c(c2)OCO3)c(N)n1	0	0	0	0	0	0
O=C(CN1C(=O)c2cccnc2Sc2ccccc21)Nc1ccccc1F	0	0	0	0	0	0
O=c1sc2ccccc2c(=O)n1Cc1cccc(C(F)(F)F)c1	83	0	0	0	0	0
O=C(C1CC1)N1CCc2cc(S(=O)(=O)NCC3COc4ccccc4O3)ccc21 (centres undefined)	0	0	0	0	0	0
Cc1ccc(C(C(=O)NC2CCCCC2)N(C(=O)CCCC(=O)Nc2ccccn2)c2ccc(C)cc2C)cc1 (centres undefined)	0	49	0	0	0	0
Cn1c2ccccc2c(=O)c2c(=O)n(-c3cccc(Cl)c3)c(-c3cccs3)nc21	0	30	0	63	94	66
COc1ccc(OC)c(N(C(=O)CCCC(=O)Nc2ccccn2)C(C(=O)NC2CCCCC2)c2ccc(F)cc2)c1 (centres undefined)	0	35	0	0	0	0
O=C(Nc1nc(-c2ccccc2)c(-c2ccccc2)s1)C1CCCO1 (centres undefined)	0	0	0	0	0	0
O=S(=O)(c1ccc(Cl)c(Cl)c1)N1CCN(c2ccnc3cc(Cl)ccc23)CC1	0	0	0	0	0	0
COc1ccc(S(=O)(=O)N2CCCC2)cc1C(=O)NCc1ccc2c(c1)OCO2	35	0	0	0	0	0
O=C(N[C@@H]1CC[C@@H](Oc2ccccc2)[C@@H](O)[C@@H]1O)c1ccccc1F	0	0	0	0	0	0
